SMN2 splice up: increases expression of the SMN2 splice variant; HEK293 SMN2-luciferase splicing reporter, luminescence, 30-36 h; Potency, µM (titrated, usually from 46.1 µM), inactives show at the highest dose activity change, positive = activation, actives largely listed as activators; 2.8% of 210,000 active; AID 1458; note: % of control where 0% means no effect; nearly all actives have a fitted effect of over 55% in size
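HEK293 cells carry an SMN2 minigene-luciferase reporter in which exon 7 inclusion puts luciferase in frame. Cells were seeded at 2000 cells/well, attached for 10-12 hours, then exposed to compounds for 30-36 hours at 37C before ONE-Glo luminescence.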
ELG1 genotox: inducers of genotoxicity in HEK293T ELG1-luciferase cells; 1.3% of 330,000 active; Potency, µM (doses to about 46 µM), for inactives: at the top dose activity change, positive = activation, most hits filed as activators; AID 504466; HEK293T ELG1-luciferase reporter, luminescence, 16 h; note: % of control where 0% means no effect; nearly all actives have a fitted effect of over 60% in size
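After overnight (16 hr) compound treatment at 37 °C, ELG1-luciferase HEK293T cells were lysed with ONE-Glo; luminescence quantified 30 min later at room temperature.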
NPC1 promoter act: NPC1 promoter activation. 2.4% of 320,000 active. Potency, µM (titrated, usually from 9.22 µM), for inactives: at the top dose activation, usual class: activators. Huh7 NPC1 promoter luciferase reporter, 24 h; note: % of control where 0% means no effect; nearly all actives have a fitted effect of over 60% in size
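Luminescence read-out of NPC1 promoter-driven luciferase in stably transfected Huh7 cells; compounds delivered in DMSO and left 24 h at 37C, 5% CO2, qHTS titration format.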
FLuc modulator: firefly luciferase modulation, counter-screen for miR-21 project | P08659 | purified FLuc, Km substrates, luminescence inhibition | Potency, µM (titrated, usually from 57.5 µM), for the others: at the top dose activity change, negative = inhibition, hits mostly inhibitors | 6.9% of 360,000 active;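 note: plate controls were vehicle for no effect and reference inhibitor for full effect; nearly all actives have a fitted effect of over 55% in size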
Target sequence (P08659 whole entry, looked up): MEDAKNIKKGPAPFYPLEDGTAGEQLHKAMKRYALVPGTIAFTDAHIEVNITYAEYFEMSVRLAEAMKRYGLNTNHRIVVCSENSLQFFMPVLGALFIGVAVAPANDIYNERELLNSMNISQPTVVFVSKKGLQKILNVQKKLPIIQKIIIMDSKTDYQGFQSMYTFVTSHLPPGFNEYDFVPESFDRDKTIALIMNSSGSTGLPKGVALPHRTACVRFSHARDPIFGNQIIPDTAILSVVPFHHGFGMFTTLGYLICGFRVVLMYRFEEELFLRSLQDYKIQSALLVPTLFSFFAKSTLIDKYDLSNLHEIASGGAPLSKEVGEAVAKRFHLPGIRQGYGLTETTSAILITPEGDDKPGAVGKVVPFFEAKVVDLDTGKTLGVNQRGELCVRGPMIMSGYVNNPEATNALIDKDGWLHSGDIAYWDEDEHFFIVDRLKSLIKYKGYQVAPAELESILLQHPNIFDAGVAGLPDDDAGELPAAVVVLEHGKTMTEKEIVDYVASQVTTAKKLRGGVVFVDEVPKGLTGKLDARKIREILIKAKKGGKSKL
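Biochemical qHTS of compounds, final roughly 60 µM downward over six points, against 10 nM purified firefly luciferase using Km concentrations of substrates (10 uM D-luciferin, 10 uM ATP) in Tris acetate pH 7.5 buffer; luminescence output.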
Rab9 prom act: activators of Rab9 promoter | Huh7 Rab9 promoter-luciferase reporter, luminescence, 24 h | Potency, µM (top dose mostly 9.22 µM), without a hit: at the highest dose activation, negative = inhibition, most hits filed as activators | 2.8% of 320,000 active | AID 485297; note: % of control where 0% means no effect; nearly all actives have a fitted effect of over 60% in size
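Luciferase signal after 10 min detection reagent at ambient indicates Rab9 promoter upregulation; stably transfected Huh7 cells were treated 24 h with compound in DMSO at 37 °C, 5% CO2.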
* hit, by the source's call; ? = inconclusive; / = no result shown; [ ] = dose if it differs, or a comment. Most compounds without a hit are left out; they make up all but 7.5% or so of the library. Calls come from the whole dose curve; as a rule, active = well fitted curve in the direction sought with a large enough effect; inconclusive = small, poorly fitted or top-dose-only effect, or another doubt; inactive = no such curve, though single readings can be large; an effect the other way counts as inactive or inconclusive. Potency is the fitted concentration of half-maximal effect.

SMILES | SMN2 splice up | ELG1 genotox | NPC1 promoter act | FLuc modulator | Rab9 prom act
O=C(CC1N=C2c3ccccc3N=C(SCc3cccc(Cl)c3)N2C1=O)NC1CCCCC1 (stereo not given) | / | / | / | 0% | /
O=C(Nc1ccc2c(c1)OCCO2)c1cccc(C(=O)Nc2ccc3c(c2)OCCO3)c1 | / | 14% | 4µM* | 6.7µM* | 17%[1.84 µM]
CCCCN(C)C(=O)CCC(=O)Nc1ccc2nc(N3CCN(C)CC3)cc(C)c2c1 | 1% | 1% | 1% | -6% | -6%
COc1cc(CNC(C)(C)CO)ccc1OCC(=O)NC(C)(C)C | 12% | 1% | -3% | 2% | 1%
CC(C)NC(=O)N(C)C[C@H]1Oc2ccc(NS(=O)(=O)c3ccc(Cl)cc3)cc2CC(=O)N([C@@H](C)CO)C[C@@H]1C | / | 0% | / | / | /
CCOC(=O)c1c(C)[nH]c(N=Nc2cc(C(=O)O)cc(C(=O)O)c2)c1C | / | 2% | -2% | 17µM* | 8%
C#CCN1C(=O)S/C(=C\c2ccc(-c3ccc(C(=O)O)cc3C)o2)C1=O | / | ? | 1.1µM* | 7.6µM* | 2.5µM*
Cc1ccc(C)c(Nc2cc(C)nc(-c3ccccc3O)n2)c1 | / | -3% | -24% | -4% | -10%
COc1ccc(/C=N/NC(=O)COc2cccc3cccnc23)cc1OC | 2% | -3% | -5% | ? | -8%
O=C(Nc1ccc2c(c1)OCO2)c1cccc(F)c1 | ? | / | / | 12µM* | /
CC(=O)Nc1ccc(C(=O)COC(=O)c2cccs2)c(F)c1 | / | ? | 2.8µM* | 3.4µM* | 3.5µM*
COc1ccc(/C=N/NC(=O)Nc2nonc2N)cc1 | 10µM* | ? | 14% | ? | 25%
COC(OC)c1ccnc(-c2ccc(OC(=O)c3ccccc3)cc2)n1 | -1% | 12% | 3% | 17µM* | -2%
Cc1cccc(N2CCN(C(=O)CSCc3c(C)noc3C)CC2)c1C | -74% | -4% | -17% | ? | -24%
Cc1ccc(NC(=O)CC2Nc3ccccc3NC2=O)cc1C (stereo not given) | -6% | / | / | -12% | /
COC(=O)CCc1sc(Nc2ccccc2)nc1-c1ccc(OC)cc1 | ? | ? | 15% | 24µM* | 25%
CSc1ccc(Cl)c(C(=O)Nc2cc(S(=O)(=O)N3CCOCC3)ccc2N2CCOCC2)c1 | / | -3% | / | / | /
CC1(C)Oc2ccc(NC(=O)C3COc4ccccc4O3)cc2O1 (stereo not given) | -23% | ? | 1.6µM* | 1.9µM* | 0.5µM*
CCCCNC(=O)c1ccccc1NC(=O)c1ccc2c(c1)OCO2 | 11% | -3% | 0% | 19µM* | 0%
O=C1/C(=C/c2cccc(Cl)c2)CSc2sccc21 | / | -2% | -1% | 1% | -2%
CCc1cccc(C)c1NC(=O)Nc1ccc2c(c1)OCO2 | 21% | 0% | -3% | 3% | 1%
CC1CN(C)C(C)c2c1oc1ccc(N)cc21 (stereo not given) | / | -1% | -2% | -2% | -3%
Cc1noc(NS(=O)(=O)c2ccc(NC(=O)c3ccoc3C)cc2)c1C | 11% | -2% | 2% | -9% | 0%
Cc1ccccc1-n1c(C)cc(/C=C2/C(=N)N3C(c4ccccc4)=CSC3=NC2=O)c1C | -42% | -1% | 1% | ? | -3%
O=C(CSCc1ccc(Cl)cc1Cl)Nc1c[nH]c(=O)[nH]c1=O | / | 7% | -3% | 8% | 2%
SMILES | SMN2 splice up | ELG1 genotox | NPC1 promoter act | FLuc modulator | Rab9 prom act
Cc1cccc(C(=O)n2c(=S)nc3cc(C)ccn32)c1 | / | 0.46µM* | 0.56µM* | 0.19µM* | 0.25µM*
COc1ccc(N)c2c1C(=O)c1ccccc1C2=O | ? | ? | 23% | 24µM* | ?
O=C(Nc1ccc(O)c(-c2nc3ccccc3s2)c1)C1=COCCO1 | -17% | 0% | 0% | -16% | -1%
Cc1ccc(-c2cnn(-c3cccc(C(F)(F)F)c3)c2N)cc1 | 27% | ? | ? | 7.6µM* | 4µM*
Cc1ccc(CNC(=O)CCCCCNC(=O)N2CCn3c2nc2ccccc23)cc1 | / | 0% | -2% | 15µM* | -1%
O=C(N/N=C/c1ccc(O)c(O)c1)N/N=C/c1ccc(O)c(O)c1 | / | 7% | 0% | 5.4µM* | -14%
O=C(NCCN1CCOCC1)c1cc2c(=O)n3ccccc3nc2n1Cc1ccccc1 | 6% | 0% | 0% | 4% | 2%
COc1ccc(-n2nc(C(=O)NCC(=O)N3CCCC3)c3ccccc3c2=O)cc1Cl | / | -5% | -2% | 8.5µM* | 11%
Cc1ccccc1OCC(=O)Nc1ccc(C(=O)OCc2cc(=O)n3c(C)csc3n2)cc1 | / | / | / | 0% | /
CCOC(=O)O[C@]1(C(=O)COC(=O)CC)CC[C@H]2[C@@H]3CCC4=CC(=O)C=C[C@]4(C)[C@H]3[C@@H](O)C[C@@]21C | / | 3% | 0% | -2% | 0%
O=C(CS(=O)(=O)c1ccccc1)c1cc2cc(F)ccc2oc1=O | / | 3% | 12% | 1.9µM* | -1%
O=C(Nc1ccc(F)cc1)c1ccc(CSc2ccccc2)o1 | -4% | 7% | -1% | 15µM* | 1%
O=C(CCC(=O)c1ccc[nH]1)c1ccc(Cl)cc1 | ? | 8.2µM* | 3.2µM* | 12µM* | 1.6µM*
CCOCCCNC(=O)c1c[nH]c2ccc(S(=O)(=O)Nc3cccc(OC)c3)cc2c1=O | -27% | -5% | -3% | 2% | -7%
Cc1ccc(-n2nc3cc(C)c(NC(=S)NC(=O)/C=C/c4ccco4)cc3n2)cc1 | ? | 8.2µM* | -3% | 11µM* | -9%
O=C(N/N=C/C(Cl)=C/c1ccccc1)c1cnccn1 | 14% | 17% | 17% | 12µM* | 21%
CSCc1c(C(=O)Nc2ccc(N3CCOCC3)cc2)oc2ccccc12 | -20% | 5% | 7% | 1% | 0%
Cc1ccc(C)c(NC(=O)CSc2ncc(S(=O)(=O)c3ccc(C)c(Cl)c3)c(=O)[nH]2)c1 | / | / | / | 11µM* | /
COc1ccc(S(=O)(=O)NC2CCCCC2)cc1C(=O)N1CCCCC1 | / | -3% | -33% | 4% | 8%
O=C(COc1cccc2c1CCN(Cc1ccccc1)C2=O)N1CCCCC1 | -35% | -3% | -8% | 6% | -5%
CCOc1ccccc1-c1cc(C(=O)N/N=C/c2ccc(O)c(OC)c2)c2ccccc2n1 | 25µM* | -14% | 0% | -5% | 3%
CC(C)Cc1nnc(NC(=O)CCC(=O)NCCc2ccccc2)s1 | / | 0% | 3% | -2% | -1%
CSC1=NC2(CCCCC2)CC12C=CC(=O)C=C2 | / | 5% | 5% | 0% | 2%
COc1cccc(CNC(=O)C2CCN(c3nnc(N4CCCC4=O)s3)CC2)c1 | / | 1% | -5% | 0% | 1%
CNC(=S)N1CCN=C1Nc1nc(C)cc(C)n1 | 23% | ? | -2% | 5% | -23%

Screening data from PubChem BioAssay.
